Out of some 31,000 sequences screened, about 1,400 (4.5%) were called active.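 How the source made its calls: active means median seed-adjusted z-score above 1 or below -1; inactive means the rest.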 This excerpt belongs to a sample that is enriched for actives.

The results in this text go back to PubChem BioAssay AID1347426 (Functional Genomics Laboratory (NCATS/FGL), 2020).

This assay in a line: Novel Modifiers of Survival Motor Neuron (SMN) Protein: Gene Identification via Genome-wide siRNA Screen. Conditions: HEK293T SMN2-luciferase reporter, siRNA knockdown, 72 h; actives lie on both sides. The text has this: Spinal muscular atrophy (SMA) is the most common neuromuscular autosomal recessive disorder and one of the leading genetic causes of infant death. SMA results from mutations inducing loss of function or deletion in the survival of motor neuron-1 gene (SMN1), leading to deficiency of the survival motor neuron (SMN) protein. Although a second nearly identical gene, SMN2, is retained in humans, its expression primarily produces an aberrantly spliced isoform that is largely unstable and quickly degraded. We performed a genome-wide RNAi screen using a cell-based reporter assay to identify genes and pathways that modulate SMN protein stability. The screen identified over 200 genes that led to the greatest increase or decrease in luciferase expression.
Using HEK293T cells stably expressing a luciferase reporter that combines the promoter and splicing based cassettes in tandem with the major portion of the native SMN2 cDNA with luciferase, we performed a genome-wide RNAi screen to identify modulators of SMN protein levels. Luciferase is expressed when full-length SMN protein is generated with luminescence signal proportional to SMN protein levels. Our luciferase-based reporter assay was used to screen Ambion Silencer Select Human Druggable Genome siRNA library (10418 genes, 3 unique siRNAs per gene) using lipid-based reverse transfection.
Briefly, 1 pmol of each siRNA was spotted to a well of a 384-well plate (Corning, Corning, NY) and 20 microL of serum-free DMEM containing […] of Lipofectamine RNAiMax (Life Technologies, Carlsbad, CA) was then added to each well. Transfected cells were maintained at 37 degrees C in 5% CO2 for 72 hours, 20 microL of ONE-Glo Reagent (Promega) was added to wells for luciferase quantification. Raw luminescence reads were normalized to Ambion(R) Silencer(R) Negative Control #2 siRNA, then log10 transformed. A robust statistical measure of median absolute deviation (MAD) to standardize siRNA activities from each screen. Common Seed Analysis was used to help prioritize clean hits as opposed to those appearing to arise from seed based off-target effects. Candidate modulators were defined as the genes having a MAD score greater than 1.0 or less than -1.0.
In the case of CGUAGUAUAUUAACAAGUATT against MKKS, the median seed-adjusted z-score was 1.03 (active).

Turning to GUAGAUAUGUGGAAACGGATT against FAM48A, the median seed-adjusted z-score is -0.506 (inactive).

Regarding ACAUAGUAAAGACUUUCUATT against PIGA, the median seed-adjusted z-score was -0.0514 (inactive).

On to CAAGUACCCUGAUAGAGUUTT against ABHD4, for which the median seed-adjusted z-score is -0.054 (inactive).

In the case of CCAUCACCGUUGAUGACAATT against JAK1, the median seed-adjusted z-score is 0.0199 (inactive).

With GGACUUUGGUGUGAAUGAATT against ANXA1, the median seed-adjusted z-score was -0.114 (inactive).

On to GAUGAACCCUGGAACUUCATT against ZNF354B, for which the median seed-adjusted z-score is 0.393 (inactive).

Regarding CAUCAUUACUGUUGAGGGATT against CSRP2BP, the median seed-adjusted z-score is -0.526 (inactive).

Consider CCAGGACAUUCGAAAGCGATT against TRAF4, for which the median seed-adjusted z-score is -1.16 (active).

Take GCACCAUAGACUUUCGGGATT against HPCA: the median seed-adjusted z-score is 0.12 (inactive).

As for CCACCAGCGUGAUCAUUGUTT against GALNT6, the median seed-adjusted z-score is -0.287 (inactive).

As to AGGUUUAUGUGACCAAGCATT against KCTD8, the median seed-adjusted z-score was 0.0212 (inactive).

CAACUUGGACAAGACCUUATT against GYS1: the median seed-adjusted z-score was 0.874 (inactive).

In the case of GGCGGAGUAUGGAAAGUUATT against UBE2H, the median seed-adjusted z-score was 0 (inactive).

Regarding CGAUAUUUAUCCUUACCUATT against SLC9A2, the median seed-adjusted z-score was -1.02 (active).

With CGCAUUCUCCAGUCGCACATT against KRT81, the median seed-adjusted z-score was -0.0955 (inactive).

Turning to GCAGAGAUCUUUGUAGUCUTT against FTSJ3, the median seed-adjusted z-score was 0.437 (inactive).

As to GCGACUACCUGUUUCAACATT against PELO, the median seed-adjusted z-score was 0.394 (inactive).

In the case of GGCGACUGUUUAUACAUGATT against ALDH7A1, the median seed-adjusted z-score is -0.406 (inactive).

Regarding GCACCAUUCUAACAAUGGATT against NANS, the median seed-adjusted z-score was -1.54 (active).

As for UCAUCACAGCGGUACUGUATT against ITGAX, the median seed-adjusted z-score was -0.0677 (inactive).

With GGGAUGAUUCAGACAAACATT against ZC3HAV1, the median seed-adjusted z-score is 0.522 (inactive).

Turning to GGCUGAAAACGGAGCACAATT against PCDHB16, the median seed-adjusted z-score is -0.523 (inactive).

Take GCCUAUUCAGAACACCAAUTT against TBP: the median seed-adjusted z-score was -1.25 (active).

For GGAGAUCUCUCGUCUCAAUTT against KCNH4, the median seed-adjusted z-score is -0.769 (inactive).

In the case of CGUGUACAAGGCUCUAACATT against EPN3, the median seed-adjusted z-score was 0.184 (inactive).

Turning to GUGUGAUGGUUGUAAACGATT against ZMYM6, the median seed-adjusted z-score is -0.355 (inactive).

For GGUGUAAAAGUGAUUAUAATT against LCLAT1, the median seed-adjusted z-score was 0 (inactive).

Consider GCCUAGAAGUGGAACGUGUTT against IFT57, for which the median seed-adjusted z-score is -1.1 (active).

Consider GCCUAAUUGCGGAACAUAUTT against ESCO1, for which the median seed-adjusted z-score is 0.755 (inactive).

As to CCCUCAUCAAGAACUUUCATT against S100A14, the median seed-adjusted z-score is 0.0172 (inactive).

Regarding GCUUUGACCGUGUCCGAAATT against STT3A, the median seed-adjusted z-score is 0 (inactive).

For GAGACCCUCUGGUUAUAGATT against FKBP11, the median seed-adjusted z-score is -0.085 (inactive).

For CAGGCGCCUGAAGUACAUATT against SLC35A2, the median seed-adjusted z-score was 1.06 (active).

Regarding GAUCAACUGUGGAAAUAUUTT against KISS1R, the median seed-adjusted z-score is -0.299 (inactive).

Take GGGUCUUCAUGAUUGGUGUTT against SLC44A5: the median seed-adjusted z-score is 0.179 (inactive).

For the sequence GAAGGAUCUCAAACUCGAATT against NECAB1, the median seed-adjusted z-score is 0.0268 (inactive).

Consider CGACCUAAUCAUUCACAGUTT against CYP26C1, for which the median seed-adjusted z-score was -0.276 (inactive).

Consider GCCUACCCAUUUGUGAACATT against PEX12, for which the median seed-adjusted z-score is -0.129 (inactive).

For CACCUGAAGUAAAUCGGAUTT against SF3B14, the median seed-adjusted z-score is -1.26 (active).

For GGCCUUUGGUGAAAACCGUTT against CLDN11, the median seed-adjusted z-score is 0.268 (inactive).

CAUGGUCCAUUAUUCGUGATT against ATP6V1A: the median seed-adjusted z-score was -0.0106 (inactive).

Turning to AGAAUAAGUUCAAACAGGATT against RAB4B, the median seed-adjusted z-score was -0.207 (inactive).

For GAUUACUUCUUGACUAUCATT against OCRL, the median seed-adjusted z-score is -0.545 (inactive).

In the case of GGAUUAUUCCUACCUAAUUTT against CDYL2, the median seed-adjusted z-score was -0.379 (inactive).

With UGAAGAUGAUUGUCCUUAUTT against VAMP8, the median seed-adjusted z-score was -0.184 (inactive).

CCAUGCUGUCUAUAGCCUATT against TRPC5: the median seed-adjusted z-score is -1.14 (active).

For GCUACGAGUUUACUAUCUUTT against TNIK, the median seed-adjusted z-score was 0.154 (inactive).

As for GCAGUAUCGAGCUUCCGAATT against ACAD10, the median seed-adjusted z-score is -0.269 (inactive).

On to GCAAAGCUCUAAAGCCCAATT against TXNDC12, for which the median seed-adjusted z-score was -0.154 (inactive).

GACCGGAUAUGGGCUAUAATT against NEK7: the median seed-adjusted z-score was 0 (inactive).

GGACGGAAGAUUUUCGUAUTT against SR140: the median seed-adjusted z-score is 1.16 (active).

Regarding ACAAGUUCUUGGAGCCUUATT against ATP1B2, the median seed-adjusted z-score was -0.185 (inactive).

Consider GGACUCAGCAGGAUACAAUTT against FOXJ2, for which the median seed-adjusted z-score is -0.627 (inactive).

GCAUCAGCAUGUCGGUGGATT against ARID3A: the median seed-adjusted z-score is -1.11 (active).

For the sequence GUUAAUCACAUACACCAAATT against GPR22, the median seed-adjusted z-score was 0.705 (inactive).

For CAAACAUCUAUGCAGCAAATT against MS4A8B, the median seed-adjusted z-score is 0.207 (inactive).

Take CCUCGAGGAGAUUAACAAATT against NPEPL1: the median seed-adjusted z-score was 1.12 (active).

Turning to GGAUGAUUUAGAAUUGUCATT against ATP6V0C, the median seed-adjusted z-score is -0.389 (inactive).

Take GGAAUGCUCCAAAAUGGGATT against FKBP1B: the median seed-adjusted z-score is -0.561 (inactive).

For the sequence CUAAGAUGGUUAUCAAGAATT against SLC1A2, the median seed-adjusted z-score is 0.249 (inactive).

Turning to AGGCCUUUCUGGGACCUUATT against ZP4, the median seed-adjusted z-score is 0.0498 (inactive).

For CCAGCGCAACAAAGGAAAATT against HMX1, the median seed-adjusted z-score is 1.3 (active).

With GGAUCUCAUGCACAUCUCATT against PLA2G6, the median seed-adjusted z-score is -0.123 (inactive).

On to CAAGAACUACAGAUUCGUATT against PPP1R13B, for which the median seed-adjusted z-score is 0.0943 (inactive).

Regarding AGCUCACGCUGUGCAUGUGTT against TREX2, the median seed-adjusted z-score was -0.918 (inactive).

For the sequence GACAAAUGUUUGGUCAAUUTT against A2BP1, the median seed-adjusted z-score was 1.17 (active).

GAAUGUGCUAUGAAGCUUUTT against SPRR1B: the median seed-adjusted z-score was -0.721 (inactive).

With GCUUAUGGAUGGAGACCAATT against RNF34, the median seed-adjusted z-score is -0.0857 (inactive).

In the case of GCAAUUACAGGCUAGUGAATT against AKAP9, the median seed-adjusted z-score is -1.22 (active).
